Assay outcomes (PubChem)
ERG Ets-DNA blk: inhibitors of human ERG Ets domain-DNA interaction | P11308 | fluorescence polarization, His-ERG Ets domain / labelled DNA | Potency, µM (series often up to 76.9 µM), actives largely listed as inhibitors | hit rate 0.028% among 370,000 | AID 624246; active = well fitted inhibition curve with a large enough effect in the polarisation, with a control signal flat; inconclusive = small, poorly fitted or top-dose-only effect, or effect the other way, or a change in a side signal; inactive = no such curve, though single readings can be large or run the other way; the % refers to the polarisation;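 also: polarization taken with two DNA probes labelled with fluorescein and Texas red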
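His-tagged ERG Ets domain (1 uM in the protein solution; 300mM KCl, 50mM Tris-HCl, 1mM EDTA, 1mM DTT, pH 7.5) received compound, then a probe mix of 5 nM fluorescein-DNA and 100nM Texas-615-DNA. Fluorescence polarization was read for both dyes.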
EPAC1 antagonist: blocks human EPAC1 exchange factor | O95398 | hit rate 0.14% among 360,000 | EPAC1 GEF assay, Rap1b-BODIPY-GDP exchange fluorescence | Potency, µM (series often up to 115 µM), most hits filed as inhibitors; also: nearly all actives have a fitted effect of over 50% in size
Target sequence (O95398 whole entry, looked up): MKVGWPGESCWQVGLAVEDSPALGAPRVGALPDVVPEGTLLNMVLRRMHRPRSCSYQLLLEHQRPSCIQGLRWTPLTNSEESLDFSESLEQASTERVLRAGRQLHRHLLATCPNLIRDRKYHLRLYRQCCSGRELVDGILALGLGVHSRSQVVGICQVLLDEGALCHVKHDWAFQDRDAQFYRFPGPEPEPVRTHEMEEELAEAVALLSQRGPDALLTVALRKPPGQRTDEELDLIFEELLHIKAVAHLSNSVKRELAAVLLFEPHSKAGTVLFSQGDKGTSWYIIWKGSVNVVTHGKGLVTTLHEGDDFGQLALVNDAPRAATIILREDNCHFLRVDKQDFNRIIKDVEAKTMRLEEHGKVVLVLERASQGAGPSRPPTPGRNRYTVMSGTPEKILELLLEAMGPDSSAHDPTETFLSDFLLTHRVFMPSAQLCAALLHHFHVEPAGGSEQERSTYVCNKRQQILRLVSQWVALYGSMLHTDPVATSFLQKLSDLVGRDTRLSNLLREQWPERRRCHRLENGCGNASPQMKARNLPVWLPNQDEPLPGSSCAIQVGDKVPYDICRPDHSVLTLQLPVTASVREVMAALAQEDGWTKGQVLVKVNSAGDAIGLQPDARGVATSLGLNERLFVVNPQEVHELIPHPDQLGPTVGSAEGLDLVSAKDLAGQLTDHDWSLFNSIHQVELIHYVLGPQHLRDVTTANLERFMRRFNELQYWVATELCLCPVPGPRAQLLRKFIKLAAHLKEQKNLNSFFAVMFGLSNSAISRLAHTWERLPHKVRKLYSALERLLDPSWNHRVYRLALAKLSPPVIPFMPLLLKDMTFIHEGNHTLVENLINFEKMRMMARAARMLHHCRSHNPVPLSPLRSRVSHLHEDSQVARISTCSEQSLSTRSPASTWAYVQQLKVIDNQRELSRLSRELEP
TDP1 inh: inhibitors of human tyrosyl-DNA phosphodiesterase TDP1 | recombinant TDP1, AlphaScreen DNA substrate cleavage | Potency, µM (highest dose often 130 µM), actives largely listed as inhibitors | hit rate 0.28% among 350,000 | Q9NUW8; also: nearly all actives have a fitted effect of over 40% in size
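Here, a 5' biotin and 3' phosphotyrosine-FITC DNA oligonucleotide reports Tdp1 activity: intact substrate bridges AlphaScreen beads, while cleavage leaves a 3' phosphate and drops signal. All incubations at room temperature.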
EPAC2 ag: EPAC2 (human) agonism; hit rate 0.079% among 360,000; Q8WZA2; EPAC2 activation, biochemical qHTS; response scale: 100% = 6.5 mM cAMP response; Potency, µM (top dose mostly 154 µM), most hits filed as activators; also: nearly all actives have a fitted effect of over 50% in size
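Compounds were added across a concentration range to EPAC2 (100 nM), RAP1B-BODIPY-GDP (250 nM) and GDP (50 uM). After 5 min at room temperature, fluorescence was recorded at 5-min intervals for 30 min.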
EPAC2 antagonist: antagonists of human EPAC2; hit rate 0.18% among 360,000; AID 720708; EPAC2 GEF exchange of Rap1B-BODIPY-GDP, fluorescence; Potency, µM (series often up to 114 µM), actives largely listed as inhibitors; also: nearly all actives have a fitted effect of over 45% in size
EPAC1 ag: activates human EPAC1 exchange factor; O95398; EPAC1 agonist qHTS, biochemical assay; response scale: 100% = response to 6.5 mM cAMP; Potency, µM (doses to about 154 µM), actives largely listed as activators; hit rate 0.073% among 360,000; also: nearly all actives have a fitted effect of over 60% in size
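EPAC1 100 nM, Rap1B–BODIPY-GDP 250 nM, unlabeled GDP 50 uM; compound titration; 5 min RT; kinetic read ex480/em540 at 5-min intervals ×30 min; data normalized to 6.5 mM cAMP agonist control.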
Hits are given with their value; – = inactive; ? = inconclusive; · = no result given; ! = not confirmed by another sample. Compounds with a hit are over-represented: about 0.54% of the library has one in this group of screens. Unless noted, calls follow the shape of the dose curve; as a rule, active = well fitted curve in the direction sought with a large enough effect; inconclusive = small, poorly fitted or top-dose-only effect, or another doubt; inactive = no such curve, though single readings can be large; an effect the other way counts as inactive or inconclusive.

SMILES | ERG Ets-DNA blk | EPAC1 antagonist | TDP1 inh | EPAC2 ag | EPAC2 antagonist | EPAC1 ag
Cc1ccc(S(=O)(=O)NC(N)=NCCC[C@@H](N)C(=O)Nc2cc(C(F)(F)F)ccc2Cl)cc1 | · | · | – | · | · | ·
O=C(OCc1cc(=O)n2c(n1)sc1ccccc12)c1ccc(O)cc1 | – | – | – | – | – | –
C=CCSC1=N/C(=C\c2ccc(C(=O)O)cc2)C(=O)S1 | – | – | 28µM | – | – | –
O=C(O)/C=C\C(=O)Nc1ccccc1C#Cc1ccc(Br)cc1 | – | – | – | – | 10µM | –
COC(=O)C1=NN(c2ccc(C)cc2)C2(S1)SC(C(C)=O)=C(C)N2c1ccccc1 (configuration not stated) | – | – | – | – | 3.2µM | –
CCCCON1C(=O)c2cccc3cccc(c23)C1=O | – | – | 35µM | – | – | –
Cc1ccc(S(=O)(=O)NN2C(=O)/C(=C/c3ccccn3)SC2=S)cc1 | – | – | – | – | – | –
COc1ccc(C2Nc3ccccc3C(=O)N2Cc2ccccn2)cc1COc1ccc(NC(C)=O)cc1 (configuration not stated) | · | · | – | · | · | ·
O=C1/C(=C/C=C/c2ccccc2)Oc2c1ccc(O)c2CN1CCN(CCO)CC1 | – | – | · | ? | – | ?
O=C(O)C(Cc1ccccc1)N1C(=O)/C(=C/C=C/c2ccco2)SC1=S (configuration not stated) | – | 89.1µM | · | – | – | –
O=C(/C=C/c1ccco1)Nc1cccc2cccnc12 | – | ? | 20µM | – | ? | –
O=S1(=O)N=C(Oc2ccccc2Cl)c2ccccc21 | · | · | – | · | · | ·
O=C1NC(=O)C(=Cc2ccccc2[N+](=O)[O-])S1 | – | 50.1µM | · | – | 79.4µM | –
COc1ccc(C2c3c(nc(Cc4ccccc4)[nH]c3=O)Oc3ccc4ccccc4c32)cc1OC (configuration not stated) | · | · | – | · | · | ·
O=C(Nc1cc2c(oc1=O)CCCC2=O)c1ccc(Cl)cc1 | – | – | 13µM | – | – | –
O=C1CC(c2ccc3c(c2)OCO3)c2cc(O)ccc2O1 (configuration not stated) | · | · | – | · | · | ·
O=C(Nc1cccc(Oc2ccc(C(=O)O)c(C(=O)O)c2)c1)c1ccc(-c2ccccc2)cc1 | – | ? | 44.7µM | – | – | –
CC(=O)N[C@@H](CC(=O)O)C(=O)O | 28µM | – | – | – | – | –
Cc1nnc(N/N=C\c2ccc(-c3cccc(C(=O)O)c3)o2)n1N | – | – | 50µM | – | – | –
Cc1ccc(S(=O)(=O)Nc2ccc3ccccc3c2[N+](=O)[O-])cc1 | – | ? | · | – | ? | –
CC(=O)c1ccc(NC(=O)c2ccc3nc(-c4ccco4)c(-c4ccco4)nc3c2)cc1 | – | ? | 11.2µM | – | – | –
Cc1ccc(C(=O)O)cc1-c1ccc(/C=C2/NC(=O)N(c3ccccc3)C2=O)o1 | – | – | 1.6µM | – | – | –
COc1ccc(Br)cc1C1NC(c2ccc3c(c2)OCO3)=CC(c2cc(Cl)ccc2O)N1 (configuration not stated) | · | · | – | · | · | ·
Cc1nc2c(ccc3nc(NC(=O)c4ccc5c(c4)OCCO5)sc32)s1 | · | – | · | – | – | –
Cn1c(SCC(=O)Nc2ccc3nc(SCC(=O)N4CCCC4)sc3c2)nnc1-c1ccccc1 | – | – | 50µM | – | – | –
SMILES | ERG Ets-DNA blk | EPAC1 antagonist | TDP1 inh | EPAC2 ag | EPAC2 antagonist | EPAC1 ag
CCCN(CCC)c1nc(N)nc(C#N)n1 | · | · | – | · | · | ·
O=C(NN(C(=O)c1ccccc1)c1ccccc1)c1ccccc1 | – | – | 71µM | – | – | –
COc1ccc(OC)c2c1C(=O)c1ccccc1C2=O | 31.6µM | – | · | 89.1µM | – | 89.1µM
N#Cc1ccc(NS(=O)(=O)c2ccc3c(c2)CCC(=O)N3)cc1 | · | · | – | · | · | ·
Cc1ccc(NS(=O)(=O)c2cc3c(cc2-c2ccccc2)NC(=O)CO3)cc1C | · | · | – | · | · | ·
CC(C)CC1C(=O)N(Cc2cn(CCC3OCCCO3)nn2)CCS(=O)(=O)N1Cc1ccc(-c2ccc(Cl)cc2)cc1 (configuration not stated) | · | – | · | – | ? | –
Cc1ccc(C)n1Cc1ccc(C(=O)O)cc1 | – | – | 3.55µM | – | ? | –
O=c1cc(-c2ccc(O)cc2)oc2ccc3ccccc3c12 | – | – | 32µM | – | – | –
O=C1c2ccccc2C(=O)N1c1ccc(Cl)cc1 | · | · | – | · | · | ·
COc1cc2ccccc2cc1C(=O)NC(=S)Nc1ccc(C(=O)O)cc1 | – | – | 50µM | – | – | –
Cc1cc(S(=O)(=O)N2CCN(CC(=O)N(C)Cc3ccccc3)CC2)ccc1Br | – | – | – | – | – | 63.1µM
Cc1cc2oc3ccc(NCCCn4ccnc4)cc3c(=O)c2cc1C | 17.8µM | – | · | – | – | –
CCc1ccc(NC(=O)CSc2nc(NS(=O)(=O)c3ccccc3)cc(=O)[nH]2)cc1 | – | – | · | – | – | –
CCN(C(=O)COC(=O)/C=C/c1ccc(F)cc1)C1CCCCC1 | – | – | – | – | – | –
C=CCn1c(NS(=O)(=O)c2ccccc2)c(S(=O)(=O)c2ccc(C)cc2)c2nc3ccccc3nc21 | – | ? | – | – | ? | –
O=C(O)c1ccccc1NS(=O)(=O)c1ccc(N/N=C/c2cccc(O)c2O)c([N+](=O)[O-])c1 | · | 25.1µM | · | – | – | –
CCCOc1ccc(Cc2nn3c(=O)/c(=C/c4ccco4)sc3nc2=O)cc1 | – | – | · | – | – | –
Cc1cc2ccccn2c1C(=O)c1ccc(Cl)c([N+](=O)[O-])c1 | – | – | – | – | 11µM | –
CC1(C)CC(NCCN2CCN(C3=CC(=C(C#N)C#N)CC(C)(C)C3)CC2)=CC(=C(C#N)C#N)C1 | – | – | – | – | – | –
O=C1C2C3C=CC(C3)C2C(=O)N1c1ncn[nH]1 (configuration not stated) | – | – | 16µM | – | – | –
Nc1ccccc1OC1=NS(=O)(=O)c2ccccc21 | · | · | – | · | · | ·
COC(=O)C1CCN(CC(=O)Nc2ccccc2Sc2ccccc2)CC1 | – | – | – | – | ? | –
O=C(CSc1nnc(-c2ccco2)n1Cc1ccccc1)NC(=O)NCc1ccccc1 | – | – | – | – | – | –
OC[C@@H]1[C@@H](c2ccc(Cl)cc2)C(c2ccccc2)=NN1c1ccccc1 | – | – | ? | – | ? | –
C[C@]12CC[C@@H]3c4ccc(OS(=O)(=O)O)cc4CC[C@H]3[C@@H]1CCC2=O | – | 22µM! | – | – | – | –
O=C(O)COc1ccc(/C=N/NC(=O)c2ccc(-c3csc(Nc4ccc(Cl)cc4)n3)cc2)cc1 | – | 7.9µM | · | – | ? | –
O=c1cc(-c2ccc(O)cc2)oc2c(O)c(O)c(O)c(O)c12 | – | 6.3µM | · | – | – | –
COc1cccc(C(=O)/C=C/c2ccc(OCC#N)c(OC)c2)c1 | – | 22µM | – | – | – | –
CCN(CC)c1ccc2cc(S(=O)(=O)c3ccc(Cl)cc3)c(=O)oc2c1 | – | – | · | – | – | 89µM
